{"source": "PubChem BioAssay (NCATS)", "note": "“And” between values parts separate entries of the source, which are not always exact repeats. Equal entries are not always repeated. Inconclusive results are not listed. A number with no mark means an inactive call. The source made the active and inactive calls. The call rests on the fitted dose curve; in most records, active means well fitted inhibition curve with a large enough effect; inconclusive means small, poorly fitted or top-dose-only effect; inactive means flat fitted curve, though single readings scatter. Where a SMILES comes first, the peptide text is derived from it. Bridges are numbered along the chain shown (N, C = ends). [ ]: non-standard residue; d: D form. The star is where a group is joined. X2 = CC[C@H](C)CCCCC(=O)*; Dab = NCC[C@H](N)C(=O)O"}
{"test_system": "KB-3-1", "assay": "Cytotoxic Profiling of Annotated Libraries Using Quantitative High-Throughput Screening (AID 1296008); further: nearly all actives have a fitted effect of over 60% in size; further: potency means the concentration at half of the fitted maximal effect; on max response: on the % scale 0 is the no-effect control and ±100 the full control effect", "settings": "Five cell lines viability, CellTiter-Glo ATP luminescence, 48-72 h; max response: active compounds read low", "procedure,_shortened": "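Compounds were pin-transferred onto cells and incubated 48 or 72 hr at 37 degree Celsius, 95% humidity. CellTiter-Glo was added, plates sat 10 min at room temperature, then ATP-coupled luminescence was imaged as the viability read-out.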"}
{"compound": "CO[C@@H]1[C@@H](O[C@@H]2O[C@H](C)[C@@H](O[C@H]3C[C@@](C)(O)[C@@H](OC(=O)CC(C)C)[C@H](C)O3)[C@H](N(C)C)[C@H]2O)[C@@H](CC=O)C[C@@H](C)[C@@H](O)/C=C/C=C/C[C@@H](C)OC(=O)C[C@H]1O", "max response": "-0.235%"}
{"compound": "CC(=O)S[C@@H]1CC2=CC(=O)CC[C@]2(C)[C@H]2CC[C@@]3(C)[C@@H](CC[C@@]34CCC(=O)O4)[C@H]12", "max response": "-24%"}
{"compound": "COc1cc(C[C@@H]2NCCc3cc(O)c(O)cc32)cc(OC)c1OC", "max response": "-8.11%"}
{"compound": "CN(C(=O)CO)c1c(I)c(C(=O)NCC(O)CO)c(I)c(C(=O)NCC(O)CO)c1I", "note": "(stereo not drawn)", "max response": "5.16%"}
{"compound": "CCCCC(=O)O", "max response": "-12.9% and -9.7%"}
{"compound": "COCC1=C(C(=O)OC(C)OC(=O)OC(C)C)N2C(=O)[C@@H](NC(=O)/C(=N\\OC)c3csc(N)n3)[C@H]2SC1", "note": "(stereo partly drawn)", "max response": "-19.8% and -4.94%"}
{"compound": "O=C(O)c1cc2ccccc2c(Cc2c(O)c(C(=O)O)cc3ccccc23)c1O", "max response": "-8.98%"}
{"compound": "CC[C@H](C)CCCCC(=O)N[C@@H](CCN)C(=O)N[C@H](C(=O)N[C@@H](CCN)C(=O)N[C@H]1CCNC(=O)[C@H]([C@@H](C)O)NC(=O)[C@H](CCN)NC(=O)[C@H](CCN)NC(=O)[C@H](CC(C)C)NC(=O)[C@@H](CC(C)C)NC(=O)[C@H](CCN)NC1=O)[C@@H](C)O", "note": "(X2-[Dab]T[Dab][Dab][Dab][dL]L[Dab][Dab]T; lactam 4-C)", "max response": "-11.4%"}
{"compound": "CC(=O)O[C@H]1CC[C@]2(C)[C@H]3CC[C@]4(C)Oc5oc(C)cc(=O)c5C[C@H]4[C@]3(C)CC[C@H]2C1(C)C", "outcome": "inactive"}
{"compound": "C[N+](C)(CCCCCC[N+](C)(C)C1c2ccccc2-c2ccccc21)C1c2ccccc2-c2ccccc21", "max response": "-17.2%"}
{"compound": "CC1(C)S[C@@H]2[C@H](NC(=O)C(C(=O)Oc3ccc4c(c3)CCC4)c3ccccc3)C(=O)N2[C@H]1C(=O)O", "note": "(stereo partly drawn)", "max response": "21.3%"}
{"compound": "COc1cc2c(c(OC)c1OC)-c1c(cc3c(c1OC)OCO3)C[C@@H](C)[C@](C)(O)C2", "max response": "21.3% and -4.33%"}
{"compound": "COC[C@H](c1ccc(C(F)(F)F)cc1)N1CCN(C2(C)CCN(C(=O)c3c(C)ncnc3C)CC2)C[C@H]1C", "max response": "-20%"}
{"compound": "COc1cc([C@@H]2c3cc4c(cc3C(O[C@@H]3O[C@@H]5COC(c6cccs6)O[C@H]5[C@H](O)[C@H]3O)C3COC(=O)[C@@H]32)OCO4)cc(OC)c1O", "note": "(stereo partly drawn)", "Potency": "3.66 µM (active)"}
{"compound": "CC(=O)O[C@H]1CC[C@@]2(C)C(=CC[C@H]3[C@@H]4CC[C@H](C(C)=O)[C@@]4(C)CC[C@@H]32)C1", "max response": "2.35%"}
{"compound": "CCOC(=O)COc1ccc2c(C)c(CCN(CC)CC)c(=O)oc2c1", "max response": "-7.36%"}
{"compound": "COc1ccc(CCNCC(O)COc2cccc(C)c2)cc1OC", "note": "(stereo not drawn)", "max response": "-6.7%"}
{"compound": "COc1ccc(C2NC(=S)N3C(c4ccc(OC)c(OC)c4)NC(=S)N23)cc1OC", "note": "(stereo not drawn)", "max response": "-2.1%"}
{"compound": "COC1=C(C(=O)O)N2C(=O)[C@@H](NC(=O)[C@H](N)C3=CCC=CC3)[C@H]2SC1", "max response": "-6.73%"}
{"compound": "OCC(O)COc1ccc(Cl)cc1", "note": "(stereo not drawn)", "max response": "-9.74%"}
{"compound": "CS(=O)(=O)Nc1cc2occ(NC=O)c(=O)c2cc1Oc1ccccc1", "max response": "1.81%"}
{"compound": "CC1(C)CN(C(=O)c2ccc(-c3cccc4nc(NC(=O)C5CC5)nn34)cc2)C1", "outcome": "inactive"}
{"compound": "CO[C@H]1C[C@H](O[C@H]2[C@H](C)O[C@@H](O[C@@H]3/C(C)=C/C[C@@H]4C[C@@H](C[C@]5(C=C[C@H](C)[C@@H](C6CCCCC6)O5)O4)OC(=O)[C@@H]4C=C(C)[C@@H](O)[C@H]5OC/C(=C\\C=C\\[C@@H]3C)[C@]54O)C[C@@H]2OC)O[C@@H](C)[C@@H]1O", "Potency": "20.6 µM (active)"}
{"compound": "C=C1CC2C3CCC4=CC(=O)C=C[C@]4(C)[C@@]3(F)[C@@H](O)C[C@]2(C)[C@@]1(O)C(=O)COC(C)=O", "note": "(stereo partly drawn)", "max response": "3%"}
{"compound": "CCN1CCCC1CNC(=O)c1cc(S(=O)(=O)CC)ccc1OC", "note": "(stereo not drawn)", "max response": "-13.4% and -13.1%"}
{"compound": "CCOc1ccc(N=C(C)Nc2ccc(OCC)cc2)cc1", "max response": "-26.1%"}
{"compound": "O=S(O)CO", "max response": "-16%"}
{"compound": "COC(=O)C[C@](O)(CCCC(C)(C)O)C(=O)O[C@@H]1C(OC)=CC23CCCN2CCc2cc4c(cc2[C@H]13)OCO4", "note": "(stereo partly drawn)", "Potency": "0.058 µM (active)"}
